Screening data: PubChem, National Center for Advancing Translational Sciences (NCATS)
ELG1 repair inh: qHTS screen for small molecules that inhibit ELG1-dependent DNA repair in human embryonic kidney (HEK293T) cells expressing luciferase-tagged ELG1 | HEK293T ELG1-luciferase reporter, luminescence, 16 h; DNA damage induced by 5-fluorouridine | Potency, µM (titrated, usually from 46.1 µM), inactives show top-dose activity change, negative = inhibition, most hits filed as inhibitors | 2.3% of 330,000 active | AID 504467, 2011; note: % is set by controls: 0 for no effect and ±100 for the full control effect; nearly all actives have a fitted effect of over 55% in size
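DMSO vehicle served as the neutral condition. Each well held 2,000 cells given 5-fluorouridine plus compound; after 16 hr at 37 °C/5% CO2, ONE-Glo was added and luciferase measured 30 min later.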
FLuc modulator: qHTS profiling assay for firefly luciferase inhibitor/activator using purifed enzyme and Km concentrations of substrates (counterscreen for miR-21 project); Potency, µM (series often up to 57.5 µM), for the others: at the highest dose activity change, negative = inhibition, usual class: inhibitors; AID 588342, 2011; 6.9% of 360,000 active; purified FLuc, Km substrates, luminescence inhibition;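 note: plate controls were vehicle for no effect and reference inhibitor for full effect; nearly all actives have a fitted effect of over 55% in size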
Target sequence (P08659 whole entry, looked up): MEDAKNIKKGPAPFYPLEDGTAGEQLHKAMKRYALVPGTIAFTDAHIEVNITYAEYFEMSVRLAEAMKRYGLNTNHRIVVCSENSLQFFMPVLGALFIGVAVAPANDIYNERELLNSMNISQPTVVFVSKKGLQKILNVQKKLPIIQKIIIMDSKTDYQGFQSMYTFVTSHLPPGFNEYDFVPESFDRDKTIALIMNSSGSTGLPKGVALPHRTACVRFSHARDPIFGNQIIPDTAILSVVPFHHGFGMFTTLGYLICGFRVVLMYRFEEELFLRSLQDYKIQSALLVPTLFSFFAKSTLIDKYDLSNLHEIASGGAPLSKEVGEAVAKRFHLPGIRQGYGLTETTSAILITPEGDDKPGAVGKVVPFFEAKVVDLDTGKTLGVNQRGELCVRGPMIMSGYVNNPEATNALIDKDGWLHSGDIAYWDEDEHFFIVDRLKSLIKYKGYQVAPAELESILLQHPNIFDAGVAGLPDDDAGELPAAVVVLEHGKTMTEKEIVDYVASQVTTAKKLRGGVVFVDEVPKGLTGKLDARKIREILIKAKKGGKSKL
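Purified P. pyralis luciferase, 10 nM final, with Km-level 10 uM D-luciferin and 10 uM ATP in 50 mM Tris acetate pH 7.5, 10 mM Mg acetate, 0.01% Tween-20, 0.05% BSA; 6-point qHTS titration about 60 µM downward; luminescence read.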
Rab9 prom act: qHTS Assay for Rab9 Promoter Activators; Huh7 Rab9 promoter-luciferase reporter, luminescence, 24 h; Potency, µM (highest dose often 9.22 µM), without a hit: top-dose activation, negative = inhibition, hits mostly activators; 2.8% of 320,000 active; note: % of control where 0% means no effect; nearly all actives have a fitted effect of over 60% in size
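Huh7 reporter line, Rab9 promoter upstream of luciferase. Compound exposure 24 h at 37 °C in reduced-serum medium with 10% FBS. Read-out: luminescence.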
ELG1 genotox: qHTS screen for small molecules that induce genotoxicity in human embryonic kidney (HEK293T) cells expressing luciferase-tagged ELG1. HEK293T ELG1-luciferase reporter, luminescence, 16 h. Potency, µM (top dose mostly 46 µM), without a hit: at the highest dose activity change, positive = activation, actives largely listed as activators. 1.3% of 330,000 active. AID 504466, 2011; note: % of control where 0% means no effect; nearly all actives have a fitted effect of over 60% in size
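DMSO vehicle served as control against compound-treated ELG1-luciferase HEK293T cells; exposure lasted 16 hr at 37 °C and 5% CO2, followed by ONE-Glo luminescence detection after 30 min.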
SMN2 splice enh: qHTS Assay for Enhancers of SMN2 Splice Variant Expression | 2.8% of 210,000 active | Potency, µM (doses to about 46.1 µM), inactives show at the top dose activity change, positive = activation, hits mostly activators | HEK293 SMN2-luciferase splicing reporter, luminescence, 30-36 h | AID 1458, 2008; note: % of control where 0% means no effect; nearly all actives have a fitted effect of over 55% in size
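HEK293 cells carry an SMN2 […]–luciferase reporter in which exon 7 inclusion puts luciferase in frame. Cells were plated 10-12 h before compound addition, then incubated 30-36 h at 37C. ONE-Glo luminescence was read; sodium butyrate at 4.5 mM final served as control.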
NPC1 prom act: qHTS Assay for NPC1 Promoter Activators | Huh7 NPC1 promoter luciferase reporter, 24 h | Potency, µM (series often up to 9.22 µM), for the others: at the top dose activation, actives largely listed as activators | 2.4% of 320,000 active; note: % of control where 0% means no effect; nearly all actives have a fitted effect of over 60% in size
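Huh7 cells stably carrying NPC1 promoter–luciferase, plated in Opti-MEM with 10% FBS for 2 h, were exposed to compound in DMSO for 24 h at 37 °C; luciferase reagent was added for 10 min and luminescence read.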
* hit, by the source's call; ? = inconclusive; . = not tested or not shown; [ ] = remark or other dose. Most compounds without a hit are left out; they make up all but 9.3% or so of the library. Calls come from the whole dose curve; as a rule, active = well fitted curve in the direction sought with a large enough effect; inconclusive = small, poorly fitted or top-dose-only effect, or another doubt; inactive = no such curve, though single readings can be large; an effect the other way counts as inactive or inconclusive. Potency is the fitted concentration of half-maximal effect.

SMILES	ELG1 repair inh	FLuc modulator	Rab9 prom act	ELG1 genotox	SMN2 splice enh	NPC1 prom act
CCC(=O)N(CCc1ccccc1)Cc1cc2cccc(C)c2[nH]c1=O	?	-5%	5%	-2%	.	3%
Oc1ccc(-c2cc(-c3ccc(O)cc3)nc(-c3ccccc3)n2)cc1	0%	-14%	-8%	4%	.	-3%
COc1ccc(-c2nc(C#N)c(NCC3CCCO3)o2)cc1 (centres undefined)	?	13µM*	21%	13%	?	22%
COc1cccc(C(=O)Cn2c(=N)n(C)c3ccccc32)c1	?	1.2µM*	?	0.37µM*	1.3µM*	0.56µM*
Cn1c(NC(=O)c2cccnc2)nc2ccccc21	?	?	3.5µM*	7%	13µM*	3.2µM*
Cc1cc(NC(=O)c2ccc(Cn3nc(C)c(Br)c3C)o2)no1	-29%	-1%	1%	5%	20µM*	-4%
CCN(CC(=O)NC1CCS(=O)(=O)C1)C(=O)c1cc(OC)c(OC)c(OC)c1 (centres undefined)	4%	-1%	-9%	-1%	.	-4%
O=C1CCCC(O)=C1C=Nc1ccc2c(c1)oc1ccccc12	?	2.1µM*	?	0%	?	25%
O=S(=O)(Cc1cc(-c2ccccc2)no1)c1ccccc1	?	27µM*	?	?	?	?
COc1cc(Cl)ccc1OCc1cc(C(=O)N2CCCCCCC2)no1	?	?	11%	3%	.	3%
C=CCOc1ccc(/C=C(\C#N)C(=O)Nc2ccccn2)cc1	0%	2.1µM*	4%	-1%[9.26 µM]	.	1%
CCCc1cc(=O)[nH]c2nnc(SCC(=O)N3CC(C)OC(C)C3)n12 (centres undefined)	19%	4%	2%	1%	.	-9%
Cc1ccc2nc(N/N=C\c3cccc(C)n3)cc(C)c2c1	.	.	.	.	-8%[9.22 µM]	.
Cc1ccc(CNC(=O)CCn2cnc3ccccc3c2=O)cc1	.	4%	.	.	.	.
Cc1ccc(S(=O)(=O)N2CCOCC2)cc1NC(=O)COC(=O)CNC(=O)c1ccc(Oc2ccccc2)cc1	2%	1.9µM*	-4%	1%	-14%	0%
O=C1N=C(N2CCOCC2)S/C1=C\c1ccc(-c2ccccc2Cl)o1	?	1%	-7%	-3%	-17%	-4%
CC(C)c1ccc2c(c1)C1Cc3ccccc3C1N2 (centres undefined)	?	15µM*	8%	?	21%	16%
O=C(O)/C=C/C(=O)Nc1nccs1	?	5%	2%	0%	.	-3%
CN(C(=O)COC(=O)c1cc2ccccc2oc1=O)C1CCCCC1	?	.	.	4%	.	.
Clc1cccc(Nc2nc(-c3cccnc3)cs2)c1	?	13µM*	21%	?	5%	1%
C/C(=N\NC(=O)c1cc(Br)ccc1O)c1cccc(NC(=O)c2ccccc2F)c1	?	?	-5%	10%	.	-1%
COc1cccc(OC)c1C(=O)Nc1ccc2c(c1)CCCN2S(=O)(=O)c1ccc(C)cc1	0%	1%	-2%	-5%	.	-2%
COc1ccc(Cc2nc3ccc(C(=O)NCC(C)(C)OC)cc3o2)cc1	?	19µM*	3.5µM*	?	.	3.5µM*
Cc1nc(C)c(C(=O)Nc2ncc([N+](=O)[O-])s2)o1	?	1.9µM*	?	?	0.89µM*	?
O=[N+]([O-])c1ccccc1N/N=C\c1ccccc1F	?	?	2.8µM*	5.8µM*	.	?
SMILES	ELG1 repair inh	FLuc modulator	Rab9 prom act	ELG1 genotox	SMN2 splice enh	NPC1 prom act
CC(C)Cn1c(N)c(C(=O)COC(=O)c2cc(F)cc(F)c2)c(=O)n(C)c1=O	18µM*	-1%	-2%	-8%	-20%	-4%
COc1nnc(-c2ccc(N3CCCCC3)c(NC(C)=O)c2)c2ccccc12	-19%	4%	2%	-1%	-7%	1%
COCCN1CCN(C(=O)c2cc(COc3ccc(Cl)cc3OC)on2)CC1	?	11µM*	3.2µM*	21µM*	.	?
CCCCc1ccc(-c2csc(/C(C#N)=C\c3ccco3)n2)cc1	-1%	-23%	-1%	1%	-25%	-1%
CC1=NN(c2ccccc2C(=O)O)C(=O)C1N=Nc1ccccc1 (centres undefined)	3%	15µM*	21%	-11%	.	20%
CCN1CCc2c(sc(NC(=S)NC(=O)c3ccccc3)c2C#N)C1	2%	-9%	3%	3%	-1%	-2%
Cc1cc(N2C(=O)c3ccc(C(=O)Nc4ccc(CC(=O)O)cc4)cc3C2=O)no1	22%	0%	0%	-1%	.	4%
O=C(CCS(=O)(=O)c1cccs1)Nc1ccc(C(=O)NC2CCCC2)cc1	-22%	-2%	-8%	-2%	9%	-3%
CCOc1cnc(-c2ccc(OC)cc2)o1	?	9.5µM*	?	?	?	2.5µM*
O=C(OCc1nnc(-c2ccccc2)o1)c1cc(S(=O)(=O)N2CCOCC2)c(Cl)cc1Cl	0%	-2%	7%	18µM*	?	-4%
COc1ccc(C(=O)NCCn2cc(SCC(=O)Nc3ccc4c(c3)OCCO4)c3ccccc32)cc1	.	?	.	.	-47%	.
CC(=O)C[C@H](O)CC(=O)[C@@H]1OC(=O)[C@H](C)C/C=C\Cc2ccccc21	3%	.	.	-1%	.	.
